# Compound activity from PubChem BioAssay.
# PNC assembly inh: inhibitors of perinucleolar compartment assembly; PC3M PTB-GFP, PNC prevalence imaging, 16 h; stronger effect = lower value; activity change (PNC), negative = inhibition, % at 10 µM; 3.1% of 140,000 active;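 active = readout at or below -70, meaning at least 70% loss of cells showing the perinucleolar compartment, a nuclear body marking cancer cells; inconclusive = readout between -30 and a set limit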
#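 PC3M cells stably expressing PTB-GFP, 750–1000 cells/well, treated 16 h at 37 °C with compound (23 nl of library stock), in duplicate. After paraformaldehyde fixation and Hoechst stain, imaged at 20x; PNC prevalence scored by image analysis.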
# ALDH1A1 block: ALDH1A1 (human) enzyme inhibition; P00352; Purified ALDH1A1, NADH fluorescence, propionaldehyde substrate; Potency, µM (highest dose often 75.3 µM), actives largely listed as inhibitors; 7.3% of 220,000 active; active = well fitted inhibition curve with a large enough effect, not every such curve was filed as active; inconclusive = small, poorly fitted or top-dose-only effect, or another doubt; inactive = no such curve, though single readings can be large or run the other way
# CBFb RUNX1 block: blocks binding between human CBF-beta and RUNX1. Q01196+Q13951. AlphaScreen CBFb-His/RUNX1-biotin binding, biochemical. Potency, µM (highest dose often 59.8 µM), most hits filed as inhibitors. 230,000 tested, under 10 active
# Target sequence (Q01196 whole entry, looked up): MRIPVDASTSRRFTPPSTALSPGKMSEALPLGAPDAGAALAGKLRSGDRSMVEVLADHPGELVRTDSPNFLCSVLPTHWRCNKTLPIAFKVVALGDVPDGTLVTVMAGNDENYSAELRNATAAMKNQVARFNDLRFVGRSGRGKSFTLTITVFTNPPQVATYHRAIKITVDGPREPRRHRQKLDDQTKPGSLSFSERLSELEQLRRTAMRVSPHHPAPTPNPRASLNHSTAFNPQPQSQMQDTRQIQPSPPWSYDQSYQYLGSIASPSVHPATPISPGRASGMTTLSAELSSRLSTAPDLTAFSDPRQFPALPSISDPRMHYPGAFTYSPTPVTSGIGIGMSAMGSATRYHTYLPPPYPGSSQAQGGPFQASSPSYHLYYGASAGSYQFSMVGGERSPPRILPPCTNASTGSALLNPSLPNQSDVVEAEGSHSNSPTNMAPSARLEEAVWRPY
# Target sequence (Q13951 whole entry, looked up): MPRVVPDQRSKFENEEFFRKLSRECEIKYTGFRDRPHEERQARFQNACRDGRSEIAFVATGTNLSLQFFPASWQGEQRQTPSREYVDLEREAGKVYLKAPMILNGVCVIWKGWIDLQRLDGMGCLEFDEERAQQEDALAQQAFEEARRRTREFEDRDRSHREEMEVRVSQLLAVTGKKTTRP
#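 CBF-beta (His) and RUNX1 (biotin), 30 nM each; 20 min preassociation; + compound, 15 min; + beads 50 ng each (Ni, streptavidin), 90 min; RT; AlphaScreen read.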
# HPGD block: blocks human HPGD enzyme activity; purified HPGD, NADH fluorescence kinetic, PGE2 substrate; Potency, µM, usual class: inhibitors; AID 894; 4.3% of 150,000 active; P15428; active = well fitted inhibition curve with a large enough effect, not every such curve was filed as active; inconclusive = small, poorly fitted or top-dose-only effect, or another doubt; inactive = no such curve, though single readings can be large or run the other way
#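 20 nM HPGD preincubated 15 min at room temperature with compound in 50 mM Tris-HCl pH 8, 0.01% Tween 20. Started with 1 mM NAD+ and 30 uM prostaglandin E2; NADH fluorescence (360/450 nm) read 5 times over 30-s intervals, last minus first.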
# HTT aggregate: reduces HttQ103-GFP aggregates in PC12 cells | Potency, µM (titrated, usually from 46.1 µM), hits mostly inhibitors | AID 1688 | 1.1% of 220,000 active | PC12 HttQ103-GFP aggregates, Acumen cytometry, 40 h; also: nearly all actives have a fitted effect of over 60% in size
#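 Read-out: GFP aggregate count by laser scanning cytometer (488 nm excitation, 500-530 nm emission, 1–25 µm objects >6 SD above background). Cells: PC12, inducible HTTex1-Q103-GFP, 100 nM tebufenozide; compounds titrated.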
# HTT ATP protect: Huntington cell model cytoprotection by ATP luminescence. PC12 HTT-Q103 induced, cytoprotection, ATP luminescence, 40 h. Potency, µM (series often up to 56.4 µM), actives largely listed as activators. 0.14% of 230,000 active. AID 1471; also: nearly all actives have a fitted effect of over 45% in size
#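 Readout: ATPlite luminescence (ATP level). Model: stable PC12, inducible Htt exon1 Q103-GFP. Inducer: tebufenozide, 100 nM final. Compounds: dose series. No G418 in medium.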
# Numbers stand for hits; 0 = inactive; ? = inconclusive; - = no result shown; ! = a repeat was not active; [ ] = another dose, or the depositor's remark. Sampled rows, rich in hits. Any-hit rate of the full collection: about 11%. Unless noted, calls follow the shape of the dose curve; as a rule, active = well fitted curve in the direction sought with a large enough effect; inconclusive = small, poorly fitted or top-dose-only effect, or another doubt; inactive = no such curve, though single readings can be large; an effect the other way counts as inactive or inconclusive.
SMILES,PNC assembly inh,ALDH1A1 block,CBFb RUNX1 block,HPGD block,HTT aggregate,HTT ATP protect
Cn1cc(-c2nc3cnc(N4CCNCC4)nc3n(Cc3ccc(F)cc3)c2=O)c2ccccc21,-,0,-,-,-,0
O=C(CNc1ccc2c(c1)OCO2)N/N=C\c1cn(Cc2ccccc2)c2ccccc12,0,4.5µM,0,0,0,0[10 µM]
Cc1ccc(OCCN2C(=O)c3ccccc3C2=O)c(C)c1,0,0,0,22µM,0,0[10 µM]
Cc1ccc(-n2nc(C)c3c2OC(N)=C(C#N)C3c2ccc(C)o2)cc1 (stereo not drawn),0,1.58µM,-,0,0,0[10 µM]
COCCOCC(O)CN1CCN(c2ccc(C)cc2)CC1 (stereo not drawn),0,11µM,0,0,0,0
Cc1ccc(NC(=O)c2ccc(-c3nn(C)c(=O)c4ccccc34)cc2)c(C)c1,0,8.91µM,0,12.6µM,0[9.22 µM],0
COc1cc(OC)c2c(c1)OC1Cc3cc(OC)c(OC)cc3C2O1 (stereo not drawn),-,0[13.5 µM],0[13.1 µM],0,-,0[10 µM]
COC(=O)c1sccc1NC(=O)CSc1ccccc1NS(=O)(=O)c1ccc(Cl)cc1,0,13µM,0,0,0,0
COc1ccc(C(=O)COC(=O)C2CCC(=O)N2)cc1 (stereo not drawn),-,0,0,-,0,0
Cc1c(C(=O)NC(=S)Nc2ccc(NC(=O)c3cccs3)cc2)oc2ccccc12,?,1.3µM,0,2.8µM,0,0
CC(C)NC(=O)NC(=O)COC(=O)Cc1ccsc1,0,14.1µM,0,0,0,0
CC(O)CNC(=O)c1ccc(-c2nn(C)c(=O)c3ccccc23)cc1 (stereo not drawn),0,0,0,28.2µM,0[9.22 µM],0
C=CCSC(=C(C#N)C#N)c1cc2c([nH]1)CCCC2,0,?,0,0,?,11.2µM
COc1cc(/C=C2\SC(=S)N(NS(=O)(=O)c3ccc(C)cc3)C2=O)ccc1O,-,25.1µM,0,-,0[9.22 µM],0[10 µM]
CC(C)NC(=O)N1CCC2(CC1)CCN(C(=O)c1cccc(F)c1)CC2,-,0,-,0,-,0
COc1ccccc1OCC(=O)Nc1oc(-c2ccccc2)c(-c2ccccc2)c1C#N,0,0,0,0,0,0
Cc1ccccc1N/C(=C(/C(Cl)=C(Cl)Cl)[N+](=O)[O-])n1nnc2ccccc21,0,14µM,0,0,0,0
C[C@]12C[C@@](C)(C=C1/C=C/c1ccccc1)C(=O)C[C@H]2c1ccccc1,-,0,0,0,-,0
C[N+](C)(C)CCOP(=O)(O)OP(=O)([O-])OC[C@H]1O[C@@H](n2ccc(N)nc2=O)[C@H](O)[C@@H]1O,-105,0,0,0,0,-
O=C(CN1C(=O)CSc2ccccc21)NCCC1=CCCCC1,?,0,0,-,0,0
CN1Cc2c(C(=O)OC(C)(C)C)ncn2-c2ccsc2C1=O,-,11µM,0,0,-,?
COc1cc2c(=O)n(Cc3ccccc3)c(=O)n(CC(=O)NCc3ccco3)c2cc1OC,0,1.4µM,0,?,0,0[10 µM]
O=C(c1cc2ccccc2oc1=O)N(Cc1ccccc1)Cc1ccc2c(c1)OCO2,0,?,0,?,0,0[10 µM]
CCn1c(/C=C/N(C(C)=O)c2ccccc2)[n+](CCCS(=O)(=O)[O-])c2cc(Cl)c(Cl)cc21,-,0,0,-,0[9.22 µM],0[10 µM]
NCCSCCC(=O)O,-,0[13.5 µM],-,0,-,0[10 µM]
SMILES,PNC assembly inh,ALDH1A1 block,CBFb RUNX1 block,HPGD block,HTT aggregate,HTT ATP protect
COc1cc(NC(=O)c2cccs2)c(C(=O)OCC(=O)NC(=O)NC(C)(C)C)cc1OC,-98,0,0,0,0[9.22 µM],0
COc1ccc(C(=O)C2CCCN(Cc3ccc(C#CCCO)cc3)C2)cc1F (stereo not drawn),-,?,0,-,0[9.22 µM],0[10 µM]
O=C(CSc1nc2ccccc2o1)N1CCN(C(=O)c2ccco2)CC1,0,13µM,0,0,0,0[10 µM]
O=C(Nc1cccc(S(=O)(=O)N2CCOCC2)c1)c1cc2c(s1)CCC2,?,3.2µM,0,0,0,0
NC(=O)/N=C(\N)NC(=O)c1ccccc1,-,0[13.5 µM],-,0,-,0[10 µM]
Cn1c(CO)cnc1SCc1c(Cl)cccc1Cl,0,0,0,0,0,0
CCCN1C=CC(=C2C(=O)c3ccccc3C2=O)C=C1,0,14.1µM,0,0,0,0
O=C(NCc1cccc(C(F)(F)F)c1)c1cccc(S(=O)(=O)NCc2ccccc2)c1,0,0,0,0,0,0[10 µM]
C=C[C@@](C)(O)CC[C@@H]1[C@@]2(C)CCCC(C)(C)[C@@H]2CC[C@@]1(C)O,-,40µM!,0,0,0[9.22 µM],0[1.9 µM]
CCCCSCc1nc2nc(Cl)c(Cl)nc2[nH]1,-,0[13.5 µM],-,0,-,0[10 µM]
COc1ccc(OC)c(-n2c(-c3cccc(O)c3)n[nH]c2=S)c1,?,10µM,0,?,0,0[1.9 µM]
Cc1nc2cnc(N3CCN(C)CC3)nc2n(C2CC2)c1=O,-,?,-,-,-,0
Cc1ccc(OCc2nn3c(-c4ccco4)nnc3s2)cc1,0,0,0,-,0,0
COc1ccc(CNc2ccc(C)c(C)c2)c(OC)c1OC,-,13µM,?,-,0,0
COC(=O)C1=C(C)N(Cc2ccccc2)[C@]23O[C@](C(=O)OC)(C(=O)N2C1c1ccccc1)C(C(=O)OC)=C3C(=O)OC (stereo partly drawn),-,0[13.5 µM],0[13.1 µM],-,-,0[10 µM]
Cc1cccc(CNc2cc(-c3cccnc3)ncn2)c1,-,?,-,?,-,0
CCC(=O)Nc1ccc(C(=O)CSc2nnc(-c3ccc(O)cc3)n2CC2CCCO2)cc1 (stereo not drawn),?,25.1µM,0,0,0,0[10 µM]
Cc1ccc(C)c(OCCn2cc(/C=C(\C#N)C(=O)NCc3ccco3)c3ccccc32)c1,-86,0,0,0,0,?
CCCc1nc2sc3c(c2c(=O)n1NC(=O)c1ccco1)CC(C)(C)OC3,0,?,0,0,0,-
O=C(O)CCCc1ccc2ccc3ccccc3c2c1,-,0[13.5 µM],-,0,-,0[10 µM]
O=C1[C@H]2[C@H]3[C@H](O)[C@H](O)C/C(=N/OCc4ccccc4)[C@@H]3CC[C@@H]2C(=O)N1Cc1ccccc1,-,0[13.5 µM],0[13.1 µM],-,-,?
COc1ccc(-n2cc3c(-c4cccc(Br)c4)nnc(C)c3n2)cc1,0,0,0,0,0,0[10 µM]
Cc1nc2c(-c3ccc(Cl)cc3)c(C)[nH]n2c(=O)c1Cc1ccccc1,-,?,0,-,10µM,0
S=c1[nH]nc(-c2ccc(Br)cc2)n1Cc1ccccc1,-,?,0,-,0[9.22 µM],0[10 µM]
NS(=O)(=O)c1ccc(CNC(=S)NC2CC2)cc1,-,3.16µM,0,-,0,0
COc1cc(/C=N/NC(=O)C(=O)N2CCCC2)ccc1O,?,0,0,0,0,0[10 µM]
